Compound activity from PubChem BioAssay.
Most compounds without a hit are left out; they make up all but 3.4% or so of the library.
Cardio protect – protects H9c2 cardiomyocytes from peroxide injury. H2O2 injury protection, ATPLite, 2 h. protection from H2O2 cell death, % at 20 µM. AID 588492. 0.63% of 360,000 active;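 active = compounds giving at least 50% protection of heart cells from peroxide-induced death in the single-dose screen, raw or plate-pattern-corrected value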
FXN GAA850 act – activators of GAA850 frataxin (FXN) promoter; activation, % at 6 µM; 0.56% of 360,000 active; HEK293 lucGAA850 FXN promoter luciferase reporter, 24 h; percent of 10 µM SAHA response;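 active = activation above the average of all compounds screened plus 3 SD, cutoff fixed separately per campaign, cut at about 7.5% in these data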
COUP-TFII inh – NR2F2 (human) inhibition, primary screen | 0.7% of 370,000 active | HEK293T NGFI-A luciferase reporter, luminescence | inhibition, % at 8.6 µM;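 active = inhibition above a per-plate cutoff, mean inhibition of test wells between control levels plus 3 SD, cut at about 38% in these data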;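 also: cells cotransfected with COUP-TFII expression vector driving the NGFI-A reporter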
Target sequence (P24468 whole entry, looked up): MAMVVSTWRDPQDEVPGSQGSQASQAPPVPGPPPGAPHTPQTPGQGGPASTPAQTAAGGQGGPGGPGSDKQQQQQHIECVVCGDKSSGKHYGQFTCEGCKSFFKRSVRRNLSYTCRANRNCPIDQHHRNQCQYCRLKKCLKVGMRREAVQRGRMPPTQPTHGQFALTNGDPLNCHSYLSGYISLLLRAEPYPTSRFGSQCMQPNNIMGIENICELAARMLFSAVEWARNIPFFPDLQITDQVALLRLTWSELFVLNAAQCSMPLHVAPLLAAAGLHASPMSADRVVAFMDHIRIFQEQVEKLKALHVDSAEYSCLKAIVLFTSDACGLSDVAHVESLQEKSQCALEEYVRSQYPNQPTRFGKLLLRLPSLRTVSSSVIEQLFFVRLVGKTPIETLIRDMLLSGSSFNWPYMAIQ
GalR3 antag – blocks the human galanin receptor 3 | O60755 | 0.44% of 360,000 active | inhibition, % at 3 µM | HEK293 GalR3-CNG cAMP membrane potential fluorescence; galR3 body fused to GalR1 C-terminus | AID 651719;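 active = inhibition above the screen-wide average plus 3 SD, cut at about 13% in these data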;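 also: forskolin and galanin both at EC90 stimulate the cells; cAMP rise reported by CNG channel membrane potential dye signal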
SMARCA2 act – SMARCA2 function activation, primary screen; MG213 cells, MMTV-luciferase reporter, dexamethasone, overnight; activation, % at 9.1 µM; 1% of 370,000 active; in the data active = activation above about 7.8%
Gli-Sufu block – blocks Gli-Sufu signaling in a luciferase reporter | inhibition, % at 5 µM | Sufu-KO-LIGHT fibroblasts, Gli luciferase reporter luminescence | 0.74% of 340,000 active;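 active = inhibition above about 55%, limit read from the data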
SMARCA2 conf – SMARCA2 activation, confirmation screen. AID 652260. MG213 cells, MMTV-luciferase with dexamethasone, luminescence, overnight; MG213 cells expressing E1A, Rb sequestered; DMSO wells 0%, reference activator 100%. activation, % at 9.1 µM. shares compounds with SMARCA2 act. 30% of 3,500 active;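 active = activation above its plate's cutoff, the mean activation of tested wells plus 3 SD, cut at about 7.9% in these data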
VP16 Luc act – GAL4-VP16 reporter activation counter-screen; shares compounds with SMARCA2 act; HEK293 GAL4-VP16 pG5luc reporter, luciferase luminescence; scaled: DMSO wells 0%, SAHA wells 100%; activation, % at 9.1 µM; 41% of 3,500 active; AID 686939;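 active = activation above the solvent-only control well mean plus 3 SD, averaged across control plates, cut at about 5.2% in these data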
Large screens that a line does not name were inactive (follow-up assays come after a bar, where shown).

CCOc1cccc(/C=C/c2ccc3cccc(O)c3n2)c1OC	SMARCA2 act 14 | SMARCA2 conf inactive | VP16 Luc act 28
O=C(Nc1ccccn1)c1csc2c1CCCC2	SMARCA2 act 11 | SMARCA2 conf inactive | VP16 Luc act 6.5
COc1cccc(N/C(SCc2cccc([N+](=O)[O-])c2)=C(/C#N)C(N)=O)c1	none
COc1cc(-c2nnc(-c3ccc(S(=O)(=O)c4ccccc4)cc3)o2)cc(OC)c1OC	none
COCC1CCCCN1Cc1cn[nH]c1-c1ccc2cc(OC)ccc2c1 (centres undefined)	SMARCA2 act 11 | SMARCA2 conf inactive | VP16 Luc act inactive
CN(C(=O)CSc1nc2c(cnn2-c2ccccc2)c(=O)[nH]1)C1CCS(=O)(=O)C1 (centres undefined)	none (no result: Cardio protect, FXN GAA850 act, Gli-Sufu block)
N/C(=N\OC(=O)c1ccccc1Cl)c1cccnc1	SMARCA2 act 8.8 | SMARCA2 conf 18.0 | VP16 Luc act 7.8
CS/C(=N\N(C)C(N)=O)c1ccccc1	SMARCA2 act 8.4 | SMARCA2 conf inactive | VP16 Luc act inactive
COc1cc(C(=O)NCCOc2cccc3cccnc23)cc(OC)c1OC	SMARCA2 act 11 | SMARCA2 conf inactive | VP16 Luc act inactive
COc1ccc(Nc2ncnc3ccc(Br)cc23)cc1OC	none (no result: COUP-TFII inh, GalR3 antag, SMARCA2 act)
COc1ccc(-n2nc3c(N4CCC(C(=O)NCc5cccc(C)c5)CC4)nnc(C)c3c2C)cc1	SMARCA2 act 14, Gli-Sufu block 74 | SMARCA2 conf 17 | VP16 Luc act inactive
CCCNC(=O)C1(C)CCN(Cc2ccc(-c3ccccc3)o2)C1 (centres undefined)	none (no result: Gli-Sufu block)
COc1ccccc1OCCNC(=O)c1ccc(Br)cc1	SMARCA2 act 8.8 | SMARCA2 conf inactive | VP16 Luc act inactive
COc1ccc(N2CCN(C(=O)c3cc(=O)c4ccc(C)cc4o3)CC2)cc1	SMARCA2 act 12 | SMARCA2 conf inactive | VP16 Luc act inactive
COc1ccc(C2=Nn3c(nnc3-c3ccccc3Cl)SC2)cc1OC1CCOC1 (centres undefined)	SMARCA2 act 11 | SMARCA2 conf 18 | VP16 Luc act inactive
COc1cccc2c1C(=O)c1c(O)c3c(c(O)c1C2=O)C[C@@](O)(C(=O)CO)C[C@@H]3O[C@H]1C[C@H](N)[C@H](O)[C@H](C)O1	none
O=C(NCc1ccccc1)OCCCN1C(=O)CCC12CCCCC2	none (no result: Cardio protect, FXN GAA850 act, GalR3 antag, Gli-Sufu block)
Fc1ccc(Nc2ccc(-c3ccc(F)cc3)nn2)cc1	none
COC(=O)[C@]12C[C@H](CC(=O)NCCCCc3ccccc3)C(=O)N(CCc3ccc(OC)c(OC)c3)C1=C[C@H](C(C)(C)C)O[C@@H]2C	none (no result: Cardio protect, FXN GAA850 act, GalR3 antag, Gli-Sufu block)
CCOC(=O)c1sc(NC(=O)CN2CCCC2)c(C(=O)OCC)c1C	none
CC1CCN(C(=S)NC(=O)c2cccc([N+](=O)[O-])c2)CC1	SMARCA2 act 8.6 | SMARCA2 conf inactive | VP16 Luc act inactive
Cc1ccc(NC(=O)C2CC(=O)N(C(C)C)C2)cc1Cl (centres undefined)	SMARCA2 act 8.3 | SMARCA2 conf inactive | VP16 Luc act inactive
COC(=O)C[C@@H]1CC[C@H]2[C@@H](COc3ccc(NC(=O)NC(C)C)cc3C(=O)N2C)O1	none (no result: Cardio protect, FXN GAA850 act, GalR3 antag, Gli-Sufu block)
CCN1CCN(C(CCc2ccccc2)C(=O)NC2CCCCC2)CC1 (centres undefined)	none (no result: FXN GAA850 act, Gli-Sufu block)
C[C@@H]1CN([C@@H](C)CO)S(=O)(=O)c2ccc(-c3ccc(C#N)cc3)cc2O[C@@H]1CN(C)Cc1ccccn1	none (no result: Gli-Sufu block)
C=CCN(CC=C)C(=S)NC(=O)c1ccc(OC)cc1	none
COC(=O)[C@]12C[C@H](CC(=O)NCCCN3CCCC3=O)C(=O)N(Cc3ccc(Cl)cc3Cl)C1=C[C@H](C(C)(C)C)O[C@@H]2C	none (no result: Cardio protect, FXN GAA850 act, GalR3 antag, Gli-Sufu block)
C=CCn1c2ccccc2c2nnc(SCCN3CCOCC3)nc21	none
CCN(CC)CCNc1ccc(CO)c2oc3cc(Cl)ccc3c(=O)c12	SMARCA2 act 18.2 (no result: Gli-Sufu block) | SMARCA2 conf 28.7 | VP16 Luc act inactive
O=C(CSc1nnc(NC(=O)c2ccccc2)s1)NCC1CCCO1 (centres undefined)	SMARCA2 act 9.4 | SMARCA2 conf inactive | VP16 Luc act 6.5
COC(=O)C1CN(Cc2ccc(OC)cc2)CCS(=O)(=O)N1Cc1cn(Cc2ccc(Cl)cc2)nn1 (centres undefined)	none (no result: Cardio protect, FXN GAA850 act, GalR3 antag, Gli-Sufu block)
O=S(=O)(Nc1nc2ccccc2nc1NCC1CCCO1)c1ccccc1 (centres undefined)	none
COc1ccccc1OCCNC(=O)c1ccc(C(C)(C)C)cc1	SMARCA2 act 8.2 | SMARCA2 conf inactive | VP16 Luc act inactive
O=C(Cc1cccs1)N1CCN(S(=O)(=O)c2ccccc2)CC1	none
Cc1ccc(C)c(S(=O)(=O)N2CCN(Cc3cc4c(cc3O)OCO4)CC2)c1	none
CCOc1ccc(C(=O)NCC(C)CN(C)C)cc1OCC (centres undefined)	SMARCA2 act 9.4 | SMARCA2 conf inactive | VP16 Luc act inactive
Nc1cc(OCc2ccccc2)ccc1OCc1ccccc1	SMARCA2 act 9.4 | SMARCA2 conf inactive | VP16 Luc act 7.8
O=C(Nc1ccccc1F)C1(c2ccccc2)CC1(Cl)Cl (centres undefined)	SMARCA2 act 9.9 | SMARCA2 conf inactive | VP16 Luc act inactive
CCOc1cccc(/C=C/c2ccc3cccc(O)c3n2)c1O	SMARCA2 act 12 | SMARCA2 conf 12 | VP16 Luc act 18
O=C(NCCN1CCOCC1)c1cc2cc([N+](=O)[O-])ccc2s1	none
CCOC(=O)CSc1cccc2cccnc12	SMARCA2 act 9.4 | SMARCA2 conf inactive | VP16 Luc act inactive
COc1ccc(S(=O)(=O)N2CCN(C(=O)Cc3cccs3)CC2)cc1	SMARCA2 act 9.5 | SMARCA2 conf inactive | VP16 Luc act inactive
CN(C)CCNc1ccc(CO)c2oc3ccc(O)cc3c(=O)c12	SMARCA2 act 10.8 | SMARCA2 conf 12.8 | VP16 Luc act inactive
O=C(N/N=C/c1cc2ccccc2[nH]1)c1ccccc1Cl	SMARCA2 act 8.2 | SMARCA2 conf inactive | VP16 Luc act inactive
O=C(c1ccc(Cl)c([N+](=O)[O-])c1)N(Cc1cccc(Cl)c1)C1CCS(=O)(=O)C1 (centres undefined)	SMARCA2 act 10 | SMARCA2 conf inactive | VP16 Luc act inactive
CCOc1ccc(CNC(=O)C2CCN(c3nnc(C)c4c(C)n(-c5ccc(C)cc5)nc34)CC2)cc1	none
COc1ccc(CNC(=O)C(C)Sc2nc3ccccc3c(=O)n2CCCN2CCOCC2)cc1 (centres undefined)	SMARCA2 act 11 | SMARCA2 conf inactive | VP16 Luc act inactive
CC[C@H](C)C(C(=O)N1CCN(C(=O)OC(C)(C)C)CC1)n1cc(C(CO)NC(=O)OC(C)(C)C)nn1 (some centres undefined)	none
COc1ccc(C2=Nn3c(nnc3-c3ccccc3Cl)SC2)cc1OC1CCCC1	none
O=C(CN(c1cccc([N+](=O)[O-])c1)S(=O)(=O)c1ccccc1)N(Cc1ccccc1)Cc1ccccc1	SMARCA2 act 9.9 | SMARCA2 conf inactive | VP16 Luc act inactive
